According to PubChem BioAssay (NCATS):
“And” between values parts separate entries of the source, which are not always exact repeats. Equal values may be shown once. Results filed as inconclusive are left out. The source made the active and inactive calls. Unless noted, calls follow the shape of the full dose curve.

How the values were obtained:
[1] = MultiTox-Fluor Cytotoxicity Assay - LYMP1-001 - Live Cells (AID 947; active = well fitted curve in the direction sought with a large enough effect; an effect the other way counts as inactive or inconclusive;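 also: 0% = DMSO only and full inhibition = tetraoctylammonium bromide control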)
[2] = Cell Viability - LYMP2-015 (AID 971; active = well fitted curve in the direction sought with a large enough effect; an effect the other way counts as inactive or inconclusive;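 also: 0% = DMSO only and full effect = 92 µM tetraoctylammonium bromide; nearly all actives have a fitted effect of over 55% in size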)
In short: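 Human lymphoblastoid cells (2500/well) in complete medium were preincubated 5 hr at 37 C, then compound-treated 24 hr at 37 C. Intracellular ATP was read by CellTiter-Glo luminescence after 30 min at room temperature; AC50 came from Hill-equation concentration-response fits.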

[3] = biological target: Glucocorticoid receptor (Homo sapiens) (UniProt P04150); assay: qHTS assay for small molecule agonists of glucocorticoid receptor signaling (AID 588532; active = well fitted curve in the direction sought with a large enough effect in the signal ratio, with a control signal flat; the % refers to the signal ratio;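 also: 100% = dexamethasone at 0.1 µM and 0% = DMSO only wells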); conditions: HeLa MMTV-bla, beta-lactamase ratio, agonist, 18 h; stronger effect = higher value; percent of dexamethasone control, DMSO zero
Glucocorticoid receptor (Homo sapiens), sequence (P04150 whole entry, looked up): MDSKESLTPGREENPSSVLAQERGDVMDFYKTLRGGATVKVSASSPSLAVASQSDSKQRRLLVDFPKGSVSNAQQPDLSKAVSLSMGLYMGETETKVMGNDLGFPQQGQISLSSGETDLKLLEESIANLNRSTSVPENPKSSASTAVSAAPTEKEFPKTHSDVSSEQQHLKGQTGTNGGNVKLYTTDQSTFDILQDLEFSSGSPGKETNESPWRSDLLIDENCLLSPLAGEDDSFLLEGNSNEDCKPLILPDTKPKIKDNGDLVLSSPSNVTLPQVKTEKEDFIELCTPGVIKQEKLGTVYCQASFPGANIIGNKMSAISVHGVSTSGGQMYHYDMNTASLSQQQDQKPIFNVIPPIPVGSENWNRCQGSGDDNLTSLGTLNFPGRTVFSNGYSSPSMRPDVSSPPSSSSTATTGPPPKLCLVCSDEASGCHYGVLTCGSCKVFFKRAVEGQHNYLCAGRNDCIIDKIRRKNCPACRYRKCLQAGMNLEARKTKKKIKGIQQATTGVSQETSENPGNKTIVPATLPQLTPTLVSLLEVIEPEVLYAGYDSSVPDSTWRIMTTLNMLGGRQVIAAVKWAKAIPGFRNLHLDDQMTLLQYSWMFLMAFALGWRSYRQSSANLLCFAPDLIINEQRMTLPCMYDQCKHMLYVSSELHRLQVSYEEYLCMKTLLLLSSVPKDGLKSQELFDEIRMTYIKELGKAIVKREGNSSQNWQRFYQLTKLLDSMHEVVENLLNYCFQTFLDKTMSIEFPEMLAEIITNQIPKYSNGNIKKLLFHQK
In short: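 Quantitative HTS using CellSensor MMTV-bla HeLa cells in charcoal/dextran-treated serum; compounds tested up to 92 uM. After 18 h at 37 C, CCF4 dye reported reporter induction.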

[4] = biological target: Peroxisome proliferator-activated receptor delta (Homo sapiens) (UniProt Q03181); assay: qHTS assay for small molecule agonists of peroxisome proliferator-activated receptor delta signaling (AID 588534);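 also: 0% = DMSO basal wells and 100% = positive control agonist at 10 µM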
Peroxisome proliferator-activated receptor delta (Homo sapiens), sequence (Q03181 whole entry, looked up): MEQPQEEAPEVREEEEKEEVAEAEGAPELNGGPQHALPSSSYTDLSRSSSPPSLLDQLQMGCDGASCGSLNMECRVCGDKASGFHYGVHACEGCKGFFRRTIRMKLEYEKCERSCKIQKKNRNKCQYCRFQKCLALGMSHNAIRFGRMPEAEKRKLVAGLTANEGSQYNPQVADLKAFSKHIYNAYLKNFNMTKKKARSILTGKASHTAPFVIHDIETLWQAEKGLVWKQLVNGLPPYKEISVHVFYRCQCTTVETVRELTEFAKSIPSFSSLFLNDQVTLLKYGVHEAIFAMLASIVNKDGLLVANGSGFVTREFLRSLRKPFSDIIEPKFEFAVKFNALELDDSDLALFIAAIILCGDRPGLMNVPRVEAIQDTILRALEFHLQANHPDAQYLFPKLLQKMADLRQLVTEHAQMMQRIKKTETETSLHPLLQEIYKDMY
In short: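 Cell-based beta-lactamase reporter assay run in agonist mode: cells seeded and incubated 5 hrs at 37 C, compounds added and incubated 18 hrs at 37 C. CCF4 dye fluorescence read after 2 hrs at RT; EC50 and efficacy from Hill fits.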

[5] = qHTS assay for small molecule antagonists of peroxisome proliferator-activated receptor delta signaling (AID 588535; active = well fitted inhibition curve with a large enough effect in the signal ratio, with a control signal flat, not every such curve was filed as active; the % refers to the signal ratio;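 as to max response: cells co-treated with a PPAR-delta agonist as stimulator during compound exposure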); conditions: HEK293T PPARd-UAS-bla, beta-lactamase FRET ratio, 18 h; 460 nm channel
In short: (§1)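 Cell-based beta-lactamase assay in antagonist mode: 4000 HEK293T PPAR-delta-UAS-bla cells per well, 5 hr preincubation then 18 hr compound incubation at 37 C. IC50 obtained by Hill equation fitting.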

[6] = biological target: Peroxisome proliferator-activated receptor delta (Homo sapiens) (UniProt Q03181); assay: as above
In short: as §1

[7] = biological target: Peroxisome proliferator-activated receptor gamma (Homo sapiens) (UniProt P37231); assay: qHTS assay for small molecule agonists of peroxisome proliferator-activated receptor gamma signaling (AID 588536; active = well fitted curve in the direction sought with a large enough effect in the signal ratio, with a control signal flat, not every such curve was filed as active; the % refers to the signal ratio;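 also: 0% = DMSO basal wells and 100% = rosiglitazone at 2 µM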)
Peroxisome proliferator-activated receptor gamma (Homo sapiens), sequence (P37231 whole entry, looked up): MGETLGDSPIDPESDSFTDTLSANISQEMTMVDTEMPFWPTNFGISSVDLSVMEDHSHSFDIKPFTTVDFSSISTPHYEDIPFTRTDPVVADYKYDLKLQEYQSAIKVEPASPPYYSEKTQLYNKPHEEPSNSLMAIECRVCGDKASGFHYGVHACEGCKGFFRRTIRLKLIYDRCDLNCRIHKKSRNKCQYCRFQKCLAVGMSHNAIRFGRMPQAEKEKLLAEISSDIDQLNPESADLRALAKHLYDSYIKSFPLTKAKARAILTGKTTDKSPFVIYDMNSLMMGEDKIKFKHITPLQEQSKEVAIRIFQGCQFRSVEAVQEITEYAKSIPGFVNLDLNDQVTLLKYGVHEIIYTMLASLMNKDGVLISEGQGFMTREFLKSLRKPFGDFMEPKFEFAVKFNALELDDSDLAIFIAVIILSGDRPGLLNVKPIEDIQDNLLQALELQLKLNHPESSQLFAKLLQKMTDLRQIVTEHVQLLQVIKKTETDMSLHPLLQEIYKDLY
In short: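 HEK293 UAS-bla reporter line, 1% charcoal/dextran FBS; titration, 16 h, 37 C; CCF4 loading 2 h RT; fluorescence 460/530 nm. Normalized to rosiglitazone 2 uM = 100%, DMSO = 0%.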

[8] = biological target: Vitamin D3 receptor (Homo sapiens) (UniProt P11473); assay: qHTS assay for small molecule antagonists of vitamin D receptor signaling (AID 588541);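 also: receptor activated by calcitriol during compound treatment; series mostly up to about 77 µM; % is scaled to controls: 0 for no effect and ±100 for the full control effect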
Vitamin D3 receptor (Homo sapiens), sequence (P11473 whole entry, looked up): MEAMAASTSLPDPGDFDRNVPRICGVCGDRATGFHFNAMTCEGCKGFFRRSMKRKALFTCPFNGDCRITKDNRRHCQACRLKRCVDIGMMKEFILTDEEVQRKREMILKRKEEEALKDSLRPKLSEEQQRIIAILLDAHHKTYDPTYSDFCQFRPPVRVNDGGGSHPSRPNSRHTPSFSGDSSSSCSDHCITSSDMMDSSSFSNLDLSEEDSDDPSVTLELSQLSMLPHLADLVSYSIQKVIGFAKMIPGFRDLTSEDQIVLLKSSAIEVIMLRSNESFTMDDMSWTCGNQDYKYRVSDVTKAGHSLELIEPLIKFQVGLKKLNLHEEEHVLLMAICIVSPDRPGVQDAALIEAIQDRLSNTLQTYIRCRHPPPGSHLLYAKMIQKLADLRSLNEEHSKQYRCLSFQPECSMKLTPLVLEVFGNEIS
In short: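 Antagonist-mode beta-lactamase reporter assay: HEK293T VDR-UAS-bla cells were exposed to titrated compound alongside 1-alpha,25-dihydroxyvitamin D3 at 3 nM final for 16 h. Values were normalized to the 50 nM agonist control and DMSO basal, with IC50 and efficacy from Hill equation fits.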

[9] = biological target: Thyroid hormone receptor beta (Homo sapiens) (UniProt P10828); assay: qHTS assay for small molecule agonists of thyroid hormone receptor beta signaling (AID 588545)
Thyroid hormone receptor beta (Homo sapiens), sequence (P10828 whole entry, looked up): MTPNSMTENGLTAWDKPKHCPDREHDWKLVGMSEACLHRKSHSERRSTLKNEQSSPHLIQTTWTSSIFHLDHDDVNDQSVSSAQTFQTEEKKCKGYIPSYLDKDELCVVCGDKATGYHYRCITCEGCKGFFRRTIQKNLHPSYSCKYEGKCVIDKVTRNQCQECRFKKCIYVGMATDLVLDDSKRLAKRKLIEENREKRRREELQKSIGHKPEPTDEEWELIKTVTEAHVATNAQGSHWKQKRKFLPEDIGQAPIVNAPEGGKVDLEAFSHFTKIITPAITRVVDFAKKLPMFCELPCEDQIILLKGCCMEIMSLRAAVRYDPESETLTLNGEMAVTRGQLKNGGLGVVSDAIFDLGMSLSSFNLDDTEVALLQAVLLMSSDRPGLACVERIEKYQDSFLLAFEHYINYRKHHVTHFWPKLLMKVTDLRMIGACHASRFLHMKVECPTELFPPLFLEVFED
In short: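 HEK 293 TR-UAS-bla; agonist mode; 18 hrs, 37 C; CCF4, ex 405/em 460 and 530 nm; norm. T3 10 nM = 100%, DMSO = 0%; Hill fit → EC50, efficacy.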

[10] = biological target: Thyroid hormone receptor beta (Homo sapiens) (UniProt P10828); assay: qHTS assay for small molecule antagonists of thyroid hormone receptor beta signaling (AID 588547; active = well fitted inhibition curve with a large enough effect in the signal ratio, with a control signal flat, not every such curve was filed as active; the % refers to the signal ratio;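 also: cells stimulated with 0.4 nM T3 agonist during compound exposure; series mostly up to about 77 µM; % is scaled to controls: 0 for no effect and ±100 for the full control effect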); conditions: TR-UAS-bla HEK293, beta-lactamase ratio, antagonist mode, 18 h
In short: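 Inhibition of T3-driven (0.4nM final) beta-lactamase reporter activity was measured over 0.59 nM to 92 uM compound after 18 h at 37 C. The cells were GripTite HEK293 TR-UAS-bla in charcoal/dextran-stripped serum, with CCF4 ratio read-out and IC50 from Hill fits.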

[11] = biological target: Voltage-gated inwardly rectifying potassium channel KCNH2 (Homo sapiens) (UniProt Q12809); assay: qHTS Assay for Small Molecule Inhibitors of the Human hERG Channel Activity (AID 588834; active = well fitted curve in the direction sought with a large enough effect; an effect the other way counts as inactive or inconclusive;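 also: top concentration of the series differs between compounds; % is scaled to controls: 0 for no effect and ±100 for the full control effect; lower thallium flux fluorescence means stronger hERG block; nearly all actives have a fitted effect of over 50% in size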)
Voltage-gated inwardly rectifying potassium channel KCNH2 (Homo sapiens), sequence (Q12809 whole entry, looked up): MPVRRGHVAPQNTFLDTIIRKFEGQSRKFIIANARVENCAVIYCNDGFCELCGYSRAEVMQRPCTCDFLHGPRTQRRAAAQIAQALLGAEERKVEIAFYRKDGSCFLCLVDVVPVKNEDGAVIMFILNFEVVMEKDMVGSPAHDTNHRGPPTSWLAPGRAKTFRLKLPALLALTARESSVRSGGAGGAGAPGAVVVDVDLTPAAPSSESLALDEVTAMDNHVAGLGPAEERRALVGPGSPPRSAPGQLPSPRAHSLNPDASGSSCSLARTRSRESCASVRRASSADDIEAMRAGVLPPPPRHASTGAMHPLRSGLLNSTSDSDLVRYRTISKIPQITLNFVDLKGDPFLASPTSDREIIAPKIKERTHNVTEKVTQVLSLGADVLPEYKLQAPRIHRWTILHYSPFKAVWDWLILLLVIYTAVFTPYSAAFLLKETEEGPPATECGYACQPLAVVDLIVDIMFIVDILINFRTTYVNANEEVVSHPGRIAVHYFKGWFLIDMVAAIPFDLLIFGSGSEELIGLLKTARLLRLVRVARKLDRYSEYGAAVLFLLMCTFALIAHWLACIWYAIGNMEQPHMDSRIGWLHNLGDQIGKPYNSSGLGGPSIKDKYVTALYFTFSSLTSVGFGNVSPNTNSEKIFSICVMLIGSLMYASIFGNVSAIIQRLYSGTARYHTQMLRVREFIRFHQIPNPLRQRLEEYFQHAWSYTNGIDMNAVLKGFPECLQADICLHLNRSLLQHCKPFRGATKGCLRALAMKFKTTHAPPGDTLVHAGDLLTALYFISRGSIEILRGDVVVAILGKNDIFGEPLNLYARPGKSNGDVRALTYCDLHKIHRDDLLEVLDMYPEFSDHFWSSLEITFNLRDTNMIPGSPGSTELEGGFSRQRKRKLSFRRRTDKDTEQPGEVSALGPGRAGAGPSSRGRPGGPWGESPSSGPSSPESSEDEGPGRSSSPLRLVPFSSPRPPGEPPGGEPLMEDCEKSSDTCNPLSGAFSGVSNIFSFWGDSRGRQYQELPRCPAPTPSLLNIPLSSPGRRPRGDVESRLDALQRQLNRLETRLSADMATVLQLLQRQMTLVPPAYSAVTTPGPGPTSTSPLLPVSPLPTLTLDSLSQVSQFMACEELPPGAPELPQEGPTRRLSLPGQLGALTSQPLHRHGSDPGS
In short: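 hERG-BacMam U2OS, 2000 cells/well; 0.7X FluxOR loading 1 hr RT dark; cpd ~10 min 37 °C; stim buffer; FDSS fluorescence 2 min @ 1 s; AC50 Hill fit.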

[12] = qHTS assay for small molecule agonists of the antioxidant response element (ARE) signaling pathway (AID 651741; active = well fitted activation curve with a large enough effect in the signal ratio; the % refers to the signal ratio; also: potency is read from the fitted curve at half-maximal effect; as to activation: % of control where 0% means no effect)
In short: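 Seeding 2,000 ARE-bla HepG2 cells per well preceded a 5 h incubation at 37 C/5% CO2 and a 16 h compound exposure at 37 C. Beta-lactamase reporter activity was then quantified by fluorescence after 2 h with LiveBLAzer B/G FRET substrate.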

[13] = qHTS assay for small molecule activators of the p53 signaling pathway (AID 651743; active = well fitted activation curve with a large enough effect in the signal ratio, not every such curve was filed as active; the % refers to the signal ratio; also: series mostly up to about 92 µM; % of control where 0% means no effect); conditions: HCT-116 p53RE-bla, beta-lactamase FRET ratio, 16 h; activation: stronger effect = higher value
In short: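 Screen for p53 pathway agonists uses stably transfected p53RE-bla HCT-116 cells, 4,000 per well, treated 16 h at 37 C with compounds in DMSO.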

[14] = qHTS assay for small molecule activators of the nuclear factor-kappa B (NF-kB) signaling pathway (AID 651749; active = well fitted activation curve with a large enough effect in the signal ratio; the % refers to the signal ratio; also: series mostly up to about 77 µM; % of control where 0% means no effect); conditions: NF-kB-bla ME-180 cells, beta-lactamase FRET ratio, 16 h; stronger effect = higher value
In short: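 Stably transfected ME-180 line; NF-kB response element upstream of beta-lactamase. Treatment: compound or DMSO, 16 hr. Detection: fluorescent FRET substrate.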

[15] = Cell Viability - LYMP2-024 (AID 988; active = well fitted curve in the direction sought with a large enough effect; an effect the other way counts as inactive or inconclusive;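 also: plate controls were DMSO only for no effect and 92 µM tetraoctylammonium bromide for full effect; nearly all actives have a fitted effect of over 60% in size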)
In short: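 Human lymphoblastoid cells (2500/well) in complete medium were preincubated 5 hr at 37 C, then exposed to compounds for 24 hr at 37 C. Intracellular ATP was read by CellTiter-Glo luminescence; AC50 from Hill-equation fits of concentration-response data.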

[16] = biological target: Peroxisome proliferator-activated receptor gamma (Homo sapiens) (UniProt P37231); assay: qHTS assay for small molecule antagonists of peroxisome proliferator-activated receptor gamma signaling (AID 588537; active = well fitted inhibition curve with a large enough effect in the signal ratio, with a control signal flat, not every such curve was filed as active; the % refers to the signal ratio;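 also: reporter cells co-stimulated with 50 nM rosiglitazone agonist during compound treatment; % of control where 0% means no effect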)
In short: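 Inhibitors of agonist-stimulated UAS-bla reporter activity were sought in HEK293 cells; rosiglitazone (50 nM) defined full signal and DMSO baseline. Curves fitted to Hill model gave IC50 and efficacy.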

[17] = qHTS assay for small molecule disruptors of the mitochondrial membrane potential - 1 hr assay (AID 651754); also: % is scaled to controls: 0 for no effect and ±100 for the full control effect; nearly all actives have a fitted effect of over 35% in size
In short: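 HepG2 cells, attached overnight at 37C, were exposed to compound or DMSO vehicle for 1 hr at 37C, 5% CO2, then stained with Mito-MPS dye for 30 min. Red aggregate versus green monomer fluorescence reports membrane potential.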

[18] = biological target: Estrogen receptor (Homo sapiens) (UniProt P03372); assay: qHTS assay for small molecule antagonists of estrogen receptor alpha signaling (AID 588513; active = well fitted curve in the direction sought with a large enough effect in the signal ratio, with a control signal flat, not every such curve was filed as active; the % refers to the signal ratio; also: % is scaled to controls: 0 for no effect and ±100 for the full control effect)
Estrogen receptor (Homo sapiens), sequence (P03372 whole entry, looked up): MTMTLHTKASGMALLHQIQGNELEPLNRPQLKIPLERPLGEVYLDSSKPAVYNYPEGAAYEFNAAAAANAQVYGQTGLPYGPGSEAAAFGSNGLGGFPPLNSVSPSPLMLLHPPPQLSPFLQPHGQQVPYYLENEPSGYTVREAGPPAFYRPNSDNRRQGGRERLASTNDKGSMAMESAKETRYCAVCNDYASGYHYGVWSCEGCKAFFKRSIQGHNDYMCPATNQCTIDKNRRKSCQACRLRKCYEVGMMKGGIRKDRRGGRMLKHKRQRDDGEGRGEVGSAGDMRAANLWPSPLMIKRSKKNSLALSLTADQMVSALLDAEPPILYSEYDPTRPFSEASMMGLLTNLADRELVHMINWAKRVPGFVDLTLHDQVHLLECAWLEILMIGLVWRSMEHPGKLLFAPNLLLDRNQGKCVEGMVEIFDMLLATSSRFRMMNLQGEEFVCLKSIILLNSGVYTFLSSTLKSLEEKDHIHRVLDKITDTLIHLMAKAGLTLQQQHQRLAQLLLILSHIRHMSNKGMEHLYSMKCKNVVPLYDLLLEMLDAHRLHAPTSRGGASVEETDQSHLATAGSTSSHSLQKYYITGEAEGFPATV
In short: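 Fluorescence from CCF4 substrate after 2 h at room temperature gave reporter activity; cells had been exposed to compound and 0.5nM 17-beta-estradiol for 18 h at 37 C. Hill-equation fitting yielded IC50 and maximal response.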

[19] = biological target: Bile acid receptor (Homo sapiens) (UniProt Q96RI1); assay: qHTS assay for small molecule agonists of farnesoid X receptor signaling (AID 588527); conditions: HEK293T FXR-UAS-bla, beta-lactamase ratio, 16 h; stronger effect = higher value;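 also: series mostly up to about 77 µM; 0% = vehicle basal and 100% = reference agonist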
Bile acid receptor (Homo sapiens), sequence (Q96RI1 whole entry, looked up): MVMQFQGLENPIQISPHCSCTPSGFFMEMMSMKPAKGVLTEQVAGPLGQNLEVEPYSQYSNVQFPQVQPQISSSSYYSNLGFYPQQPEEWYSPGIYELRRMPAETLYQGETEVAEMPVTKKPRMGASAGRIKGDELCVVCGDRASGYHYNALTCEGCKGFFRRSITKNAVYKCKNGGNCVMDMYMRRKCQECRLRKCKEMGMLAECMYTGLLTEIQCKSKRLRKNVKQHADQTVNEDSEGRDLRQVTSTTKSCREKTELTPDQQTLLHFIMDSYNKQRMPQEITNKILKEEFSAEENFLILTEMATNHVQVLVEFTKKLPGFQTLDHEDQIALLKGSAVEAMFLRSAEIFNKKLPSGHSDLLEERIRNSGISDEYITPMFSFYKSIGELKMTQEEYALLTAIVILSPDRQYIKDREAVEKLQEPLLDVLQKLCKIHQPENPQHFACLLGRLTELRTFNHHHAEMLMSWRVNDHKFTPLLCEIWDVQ
In short: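 Quantitative HTS used FXR-UAS-bla HEK293T cells with 16 h compound incubation at 37 C. EC50 values came from concentration-response curves normalized to chenodeoxycholic acid.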

[20] = biological target: Glucocorticoid receptor (Homo sapiens) (UniProt P04150); assay: qHTS assay for small molecule antagonists of glucocorticoid receptor signaling (AID 588533; active = well fitted inhibition curve with a large enough effect in the signal ratio, with a control signal flat, not every such curve was filed as active; the % refers to the signal ratio;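 also: cells stimulated with 2 nM dexamethasone as agonist; % is scaled to controls: 0 for no effect and ±100 for the full control effect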)
In short: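 Antagonist-mode qHTS: compound titrations added to GRE-bla HeLa cells, then dexamethasone 2 nM final; 18 h, 37 C. CCF4 FRET fluorescence normalized to dexamethasone and DMSO; IC50 from Hill fit.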

C=CC=O
active: Potency [12] 47.3 µM
40.7%: max response [5]
inactive: outcome [1] | Potency [2] | activation [3] -2.21% | outcome [4] | outcome [6] | outcome [7] | outcome [8] | Potency [9] | activity change % (negative = inhibition) [10] 2.84% | Potency [11] | activation [13] -0.485% | activation [14] -0.542%

CC(C)(Cl)Cl
-19.4%: max response [5]
inactive: outcome [1] | Potency [15] | outcome [6] | outcome [7] | Potency [16] | outcome [8] | activity change % (negative = inhibition) [10] -3.24% | Potency [11] | Potency [12] | activation [13] -1.59% | activation [14] 0.397% | Potency [17]

Clc1ccc(C(Cl)(Cl)Cl)c(Cl)c1
5.85%: max response [5]
inactive: Potency [2] | Potency [15] | outcome [7] | Potency [16] | outcome [8] | Potency [9] | activity change % (negative = inhibition) [10] 16.5% | Potency [12] | activation [13] -0.0334% | activation [14] -0.477% | Potency [17]

Clc1ccc(Cl)c(Cl)c1
inactive: outcome [1] | Potency [2] | Potency [15] | outcome [4] | Potency [16] | outcome [8] | Potency [9] | activity change % (negative = inhibition) [10] -0.795% and 9.45% | Potency [12] | activation [13] -3.13% and -3.99% | Potency [17]
-17.8% and 7%: max response [5]

C=C(C)CCl
2.33%: max response [5]
inactive: Potency [15] | Potency [18] | activation [19] -1.8% | activation [3] 15.7% | outcome [20] | outcome [6] | outcome [7] | Potency [11] | Potency [12] | activation [13] -3.39% | activation [14] -0.185% | Potency [17]

CCC(Cl)[N+](=O)[O-] (stereo unspecified)
inactive: Potency [15] | Potency [18] | activation [19] -1.12% | activation [3] -1.58% | outcome [4] | outcome [7] | Potency [16] | Potency [9] | activity change % (negative = inhibition) [10] -30.2% | Potency [11] | activation [13] -1.08% | activation [14] 0.0697%
2.58%: max response [5]

OCCBr
inactive: Potency [2] | Potency [15] | Potency [18] | activation [19] -2.65% | activation [3] -2.73% | outcome [20] | outcome [7] | Potency [16] | outcome [8] | Potency [9] | activation [14] 0.0665% | Potency [17]

Nc1cc(Cl)cc(Cl)c1
-13.8%: max response [5]
inactive: outcome [1] | Potency [2] | Potency [15] | activation [19] -0.351% | outcome [4] | outcome [6] | outcome [7] | Potency [16] | outcome [8] | Potency [9] | Potency [11] | activation [13] 1.82% | activation [14] 0.8%

NC1CCC(CC2CCC(N)CC2)CC1 (stereo unspecified)
-9.87%: max response [5]
inactive: outcome [1] | Potency [2] | Potency [15] | Potency [18] | activation [19] -0.153% and 0.847% | activation [3] 2.97% and -18.9% | outcome [4] | outcome [6] | outcome [7] | Potency [16] | Potency [9] | activity change % (negative = inhibition) [10] 7.19% | Potency [11] | Potency [12] | activation [13] -3.72% and -4.21% | activation [14] -0.779% and -0.659% | Potency [17]
